# Results filed as inconclusive are left out. Calls of active or inactive are those of the source. The call rests on the fitted dose curve; in most records, active means well fitted inhibition curve with a large enough effect; inconclusive means small, poorly fitted or top-dose-only effect; inactive means no such curve, though single readings can be large or run the other way.
# Assay: Acumen qHTS Assay for Inhibitors of the mTORC1 Signaling Pathway in MEF (Tsc2-/-, p53-/-) Cells: Hit Validation;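 further: phospho-rpS6 Ser235/236 immunofluorescence normalized to propidium iodide cell count; nearly all actives have a fitted effect of over 65% in size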;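 on activity change, negative = inhibition: cells exposed to compound for 24 hours; plate controls were DMSO for no effect and 7.5 nM rapamycin control for full effect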
# Conditions: Acumen imaging; activity change, negative = inhibition: at 37.3 µM (top of the series)
# Potency means the concentration at half of the fitted maximal effect.
SMILES,"activity change, negative = inhibition",Potency
CC(C)S(=O)(=O)c1oc(-c2ccc(F)cc2)nc1S(=O)(=O)c1ccc(F)cc1,-95%,–
CCOc1ccc(CC(=O)NC2CC(=O)N(c3ccc4c(c3)OCCO4)C2)cc1 (configuration not stated),-2.04%,–
COc1ccccc1C(=O)Nc1ccc2nc(N3CCC(C)CC3)cc(C)c2c1,-19.9%,–
COc1ccc(OCC(=O)NCc2ccc3c(c2)CCN3C(=O)c2cccc(C)c2)cc1,-87.8%,–
CCSc1oc(-c2ccc(F)cc2)nc1S(=O)(=O)c1ccc(C)cc1,-25.8%,–
CCCCC1CCC(C(=O)N2CC(=O)Nc3ccc(Cl)cc3C2c2ccc(F)cc2)CC1 (configuration not stated),-41.1%,–
Cc1cccc(C(=O)Nc2c3c(nn2-c2ccc(Cl)cc2)CS(=O)(=O)C3)c1,12.6%,–
CCc1ccc(-c2nc(CSCC(=O)NCc3ccc(C)cc3)c(C)o2)cc1,4.67%,–
CCC(=O)C1=C(c2ccc(Cl)cc2)N(C(=O)CC)n2c(C)nnc2S1,-10.3%,–
CCOc1ccc(C(=O)Nc2ccc3nc4c(c(Nc5ccccc5OC)c3c2)CCCC4)cc1,-66.6%,–
CCCCN(CCCNC(=O)c1cc(Nc2cccc(SC)c2)nc2ccccc12)Cc1ccccc1,-95.1%,–
CCCCOC(=O)c1ccc(NC(=O)c2sc3nc(C)cc(C)c3c2N)cc1,-72%,–
O=C(Nc1ccc(F)c(Cl)c1)c1cc(S(=O)(=O)N2CCCc3ccccc32)ccc1F,-51.1%,–
Cc1ccccc1NC(=O)c1sc2nc3c(cc2c1N)CCCC3,-21.3%,–
Cc1ccc2c(c1)C(=O)C(=O)N2Cc1ccc(OC(C)C)cc1,–,0.0736 µM (active)
O=C(NCc1ccc(F)cc1)c1ccc2c(Cl)c3c(nc2c1)CCCC3,26.5%,–
CCS(=O)(=O)c1ncc(Cl)c(C(=O)N2CCN(c3cccc(Cl)c3)CC2)n1,–,1.31 µM (active)
Cc1nn(C(C)C(=O)NC2CCC(C)CC2)c(=O)c2c1sc1ccccc12 (configuration not stated),-5.69%,–
COc1ccc(-n2ncc3c(NCCCOC(C)C)ncnc32)cc1,1.17%,–

SMILES,"activity change, negative = inhibition",Potency
CCOc1ccc(S(=O)(=O)N(C(=O)c2ccncc2)c2ccc3oc(C)c(C(=O)OC)c3c2)cc1,–,3.69 µM (active)
CCOC(=O)Cn1c(=O)c2c(nc(N3CCOCC3)n2Cc2ccccc2)n(C)c1=O,–,2.93 µM (active)
CCc1ccc(S(=O)(=O)c2c(C(=O)c3ccc(C)c(C)c3)cnc3ccccc23)cc1,5.96%,–
CC1C(=O)N2CCCc3cc(S(=O)(=O)Nc4ccc(Br)cc4F)cc1c32 (configuration not stated),–,4.65 µM (active)
COc1ccccc1C1C=C(c2ccc(Cl)cc2)Nc2nc(-c3ccc(Cl)cc3)nn21 (configuration not stated),-9.46%,–
Cc1ccccc1CN1C(=O)C(O)(CC(=O)c2cccc(Br)c2)c2ccccc21 (configuration not stated),-20%,–
CCc1nn(CC(=O)NCc2ccccc2)c(=O)c2cccn12,5.81%,–
O=C(NCCN1CCN(c2cccc(Cl)c2)CC1)Nc1ccccc1C(F)(F)F,-3.27%,–
CCCCN(CC)CCNC(=O)C1CCN(c2nnc(C)c3c(C)n(-c4ccc(C)cc4)nc23)CC1,-14.5%,–
Cc1cccc(N2CCN(c3ncnc4c3nc3n4CCCCC3)CC2C)c1 (configuration not stated),–,3.29 µM (active)
COC(=O)c1ccccc1NC(=O)c1nc(S(=O)(=O)Cc2cccc(C)c2)ncc1Cl,–,4.14 µM (active)
COc1ccc(S(=O)(=O)N(Cc2nc(-c3cccc(C)c3)no2)C2CCCCC2)cc1,-16.2%,–
O=C(COc1ccc(F)cc1)Nc1ccc(Cl)c(-c2nc3ccccc3[nH]2)c1,-4.39%,–
COc1cccc(-n2c(-c3ccco3)nc3c(cnn3-c3ccc(C)cc3)c2=O)c1,15.6%,–
O=C(Nc1cccc(NC(=O)c2ccccc2Cl)c1)c1cccc(Br)c1,-1.41%,–
CCC1CCc2nc3sc(C(=O)Nc4cccc(F)c4)c(N)c3cc2C1 (configuration not stated),–,5.21 µM (active)
COc1cc(Br)ccc1C1C(C(=O)Nc2ccc(C)cc2C)=C(C)Nc2nnnn21 (configuration not stated),-23.7%,–
Cc1ccccc1CS(=O)(=O)c1ncc(Cl)c(C(=O)Nc2nnc(C(C)C)s2)n1,-92.9%,–
